RORg inh: qHTS for inhibitors of ROR gamma transcriptional activity; Drosophila S2 Gal4-RORgamma UAS-luciferase reporter, 20 h; Potency, µM (highest dose often 53.6 µM), inactives show at the top dose activity change, negative = inhibition, hits mostly inhibitors; Nuclear receptor ROR-gamma (Mus musculus), P51450; hit rate 5.4% among 310,000; also: potency is read from the fitted curve at half-maximal effect; nearly all actives have a fitted effect of over 60% in size
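ROR gamma transcriptional activity was tracked as Gal4-UAS luciferase output in stably transfected Drosophila Schneider cells, with compound added 1 hr before 700 uM copper sulfate induction and a 20 hr ambient-temperature incubation.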
Gal4-VP16 FLuc: VP16 counterscreen qHTS for inhibitors of ROR gamma transcriptional activity; Drosophila S2 Gal4-VP16 UAS-luciferase, luminescence, 20 h; AID 2546, 2010; hit rate 3.5% among 310,000; Potency, µM (highest dose often 53.6 µM), inactives show at the highest dose activity, negative = inhibition, usual class: inhibitors;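 also: Gal4-VP16 expression switched on by copper sulfate through the metallothionein promoter; potency is read from the fitted curve at half-maximal effect; nearly all actives have a fitted effect of over 50% in size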
Six1-Eya2 inh: qHTS Assay for Inhibitors of the Six1/Eya2 Interaction; activity change, % (concentration not given with the values); Homeobox protein SIX1 (Homo sapiens) + Protein phosphatase EYA2 (Homo sapiens), …; AlphaScreen GST-Six1/His-Eya2 binding, biochemical; stronger effect = lower value; hit rate 0.56% among 360,000; AID 651725, 2012; in the data active = activity change below about -65%; inconclusive = mostly about -30% to -63%
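Compounds are tested against tagged Six1 and Eya2 proteins bridged by glutathione donor and nickel acceptor beads; after a one-hour incubation at 37 °C without light, AlphaScreen emission is recorded.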
PKM2 act: qHTS Assay for Activators of Human Muscle isoform 2 Pyruvate Kinase; Pyruvate kinase PKM (Homo sapiens), P14618; purified PKM2, Kinase-Glo ATP luminescence, activation; response scale: 0% is enzyme alone, no compound; Potency, µM (highest dose often 57.5 µM), for the others: at the highest dose activation, most hits filed as activators; hit rate 0.34% among 260,000; AID 1631, 2009; also: potency is read from the fitted curve at half-maximal effect; nearly all actives have a fitted effect of over 55% in size
Target sequence (P14618 whole entry, looked up, canonical isoform): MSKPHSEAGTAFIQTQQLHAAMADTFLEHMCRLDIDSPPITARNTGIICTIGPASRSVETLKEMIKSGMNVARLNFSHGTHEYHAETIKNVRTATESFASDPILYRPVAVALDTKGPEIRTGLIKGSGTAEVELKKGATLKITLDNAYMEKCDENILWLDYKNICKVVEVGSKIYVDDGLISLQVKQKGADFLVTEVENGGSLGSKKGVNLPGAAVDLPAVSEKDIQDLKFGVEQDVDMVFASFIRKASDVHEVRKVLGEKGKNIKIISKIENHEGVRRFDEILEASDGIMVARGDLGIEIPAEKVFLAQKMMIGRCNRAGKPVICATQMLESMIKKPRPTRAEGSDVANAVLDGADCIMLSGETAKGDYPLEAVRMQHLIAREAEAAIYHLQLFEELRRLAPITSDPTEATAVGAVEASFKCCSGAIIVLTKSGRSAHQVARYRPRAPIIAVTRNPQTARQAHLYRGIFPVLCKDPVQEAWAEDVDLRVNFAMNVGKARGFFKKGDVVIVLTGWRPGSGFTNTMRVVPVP
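Kinase-Glo luminescence reports ATP generated from ADP (0.1 mM) and PEP (0.5 mM) by purified hPK-M2 after 1 h at room temperature, pH 7.2 imidazole buffer; intermediate enzyme activity allows detecting inhibitors and activators.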
CtBP-E1A blk: qHTS Assay for Inhibitors of the CtBP/E1A Interaction; CtBP / adenovirus E1A interaction (AlphaScreen); AlphaScreen GST-E1A/His-CtBP binding, 1536-well; stronger effect = lower value; activity change, % (concentration not given with the values); hit rate 0.49% among 340,000; AID 651724, 2012; in the data active = activity change below about -65%; inconclusive = mostly about -30% to -63%
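Homogeneous bead-based format: GST-tagged E1A captured on glutathione donor beads, His-tagged CtBP on nickel acceptor beads; compounds precede bead addition by 2 h at 37 °C.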
* = called active by the depositor; ? = inconclusive; . = no result given; [ ] = remark or other dose. Most compounds without a hit are left out; they make up all but 5.6% or so of the library. Unless noted, calls follow the shape of the dose curve; as a rule, active = well fitted curve in the direction sought with a large enough effect; inconclusive = small, poorly fitted or top-dose-only effect, or another doubt; inactive = no such curve, though single readings can be large; an effect the other way counts as inactive or inconclusive. % is scaled to controls: 0 for no effect and ±100 for the full control effect.

SMILES | RORg inh | Gal4-VP16 FLuc | Six1-Eya2 inh | PKM2 act | CtBP-E1A blk
Cc1ccc(C(=O)O)cc1N1C(=O)c2cccc3c([N+](=O)[O-])ccc(c23)C1=O | 7.9µM* | 6.3µM* | ? | -1% | -8
CCCn1c2ccc(C)cc2c2n[nH]c(=S)nc21 | 1.8µM* | 3.5µM* | -7 | . | -4
Cc1c(CN(C)C)c2c(n1C)C(=O)c1ccc(Br)cc1-2 | -30% | -4% | -29 | 1% | 6
Clc1nccnc1N/N=C/c1ccc(Br)cc1 | 4.5µM* | ? | -6 | -66% | -9
Oc1ccc(Br)cc1-c1cc(-c2ccco2)[nH]n1 | 13µM* | 16µM* | -9 | 0% | -13
CSCCC(=O)Nc1nc(-c2ccccn2)cs1 | 13µM* | -18% | -71* | 8% | -4
O=C(Nc1nc2ccccc2c(=O)s1)c1ccco1 | -13% | -4% | -2 | -4% | .
COc1ccc2cc(C(c3nnnn3C3CCCC3)N3CCOCC3)c3nnnn3c2c1 (stereo not drawn) | -2% | -8% | 21 | 0% | 3
Cc1ccc(/C=C/C(=O)Nc2ccccc2C(N)=O)cc1 | 3.5µM* | ? | 3 | -14% | 19
O=S(=O)(c1ccc(N2CCN(c3ccc(F)cc3)CC2)cc1)N1CCCC1 | 8% | -6% | 4 | -1% | 5
CCN(CC)c1ccc(-c2sc(Nc3ccccc3)n[n+]2-c2ccc(F)cc2)cc1 | 10µM* | 17% | 2 | -4% | -2
COc1ccc(/C=C2/SC(=S)N(CCC(=O)N3CCN(C)CC3)C2=O)cc1 | 10µM* | 19% | -2 | 4% | -11
COc1ccc2cc3c(N)nn(C(=O)c4ccccc4Cl)c3nc2c1 | 6% | -10% | -21 | 20µM* | .
CC(C)(C)C1CCc2c(sc(NC(=O)c3cc(C4CC4)on3)c2C#N)C1 (stereo not drawn) | 5.6µM* | ? | 0 | 0% | 1
COc1ccc(C(=O)NC(=S)N2CCCc3ccccc32)cc1OC | -44% | -14% | -24 | -5% | -17
Cc1ccccc1CN(C)CC(=O)NC(C)CCc1ccccc1 (stereo not drawn) | 10% | 4% | 2 | 0% | -3
CC(C)Oc1ccccc1/C=N/n1nnnc1N | . | . | 5 | . | .
O=C(CCCSc1nc2ccccc2s1)NCc1ccco1 | 14µM* | 11µM* | -4 | 11% | -2
CCC(C(=O)NCc1ccncc1)c1ccccc1 (stereo not drawn) | 0% | 0% | 9 | 3% | 4
O=C(Nc1ccc(S(=O)(=O)N2CCOCC2)cc1)c1ccc(S(=O)(=O)N2CCOCC2)cc1 | 10% | -8% | 23 | . | -2
O=[N+]([O-])c1c(NCCCO)cc(Sc2nc3ccccc3s2)c2nonc12 | 16% | 1% | ? | -24% | 0
O=C(NC(=S)Nc1cc(Cl)ccc1N1CCOCC1)c1ccccc1[N+](=O)[O-] | 3.5µM* | 3.5µM* | -27 | 1% | -4
NC(c1csc(Nc2ncccn2)n1)c1ccccc1Cl (stereo not drawn) | . | . | -68* | . | -66*
CCN1CCN(c2nc3c(C)cccn3c(=O)c2/C=C(\C#N)C(=O)NC)CC1 | -15% | 2% | 5 | . | -4
O=C(CSc1ccccc1)Nc1ccc(S(=O)(=O)Nc2ncccn2)cc1 | 13µM* | 5% | 9 | -17% | 6
SMILES | RORg inh | Gal4-VP16 FLuc | Six1-Eya2 inh | PKM2 act | CtBP-E1A blk
CC(C)(C)c1ccc(C(=O)NC(=S)NCC2CCCO2)cc1 (stereo not drawn) | 2.2µM* | 5.6µM* | 4 | 2% | -10
NS(=O)(=O)c1ccc(NC(=S)NCc2cccs2)cc1 | 3% | 6% | 1 | 7% | .
CCCCOc1cccc(C(=O)NC(=S)Nc2ccc(Cl)c(C(=O)O)c2)c1 | 18% | -23% | -5 | 6% | 4
O=C(CNC(=O)c1cccs1)Nc1ccc(N2CCOCC2)cc1 | . | . | 5 | . | 3
CCOCCCNC(=S)N(CCO)Cc1cc2cc3c(cc2[nH]c1=O)OCCO3 | 1% | 12% | 3 | 2% | -2
c1ccc(N/N=C2\CCCc3ccccc32)nc1 | 13µM* | ? | -9 | 0% | -3
Cc1ccc(-c2cc(C(F)F)nc(S(C)(=O)=O)n2)cc1 | 10µM* | ? | 1 | 0% | 6
CC(=O)N1CCN(S(=O)(=O)c2ccc3c(c2)OCCO3)CC1 | . | . | 3 | . | 4
CC(C)=CCC(C)(C)/C=N/NC(N)=O | -6% | -6% | -18 | -4% | 10
CCC(C)n1c(=S)[nH]c2c(sc3ccc([N+](=O)[O-])cc32)c1=O (stereo not drawn) | 0.63µM* | 1.3µM* | 1 | 12% | -5
Clc1ccc(Cc2ccccn2)cc1 | . | . | 0 | . | 7
Cc1ccc(C)n1Cc1ccc(C(=O)O)cc1 | -2% | 16% | -71* | 26% | 4
O=C(N/N=C/c1ccc(-c2cccc(C(F)(F)F)c2)o1)c1ccccc1O | 0.28µM* | 0.56µM* | -6 | -7% | 1
CCOC(=O)c1c(-c2ccc(C)o2)csc1NC(=O)CSc1nnnn1-c1ccccc1 | 11µM* | 7.9µM* | -9 | 7.9µM* | 8
CSc1ncccc1C(=O)N1CCN(S(=O)(=O)c2cc(C)ccc2C)CC1 | 13% | -2% | -4 | . | 3
O=c1[nH][nH]c2c(N=Cc3ccccc3O)ccc(F)c12 | -27% | -14% | ? | 23% | -91*
S=C(Nc1ccc(Br)cc1Cl)N1CCN(c2ccccn2)CC1 | -7% | 0% | -12 | 0% | 0
COc1cc(/C=N/Nc2ccccc2[N+](=O)[O-])cc(OC)c1O | 29% | 1% | 0 | 1% | 0
CC(=O)c1cccc(NC(=O)CNC(=O)Cc2ccccc2)c1 | -4% | 3% | 11 | 7% | 0
COC(=O)Cc1[nH]n(-c2nc3ccccc3s2)c(=O)c1C(C)=Nc1ccc(Cl)cc1 | 11µM* | -20% | -3 | -13% | 0
COC(=O)[C@@]12CCCN1[C@H](c1ccc(-c3ccc(Cl)c(Cl)c3)cc1)[C@H]1C(=O)N(C)C(=O)[C@H]12 | . | . | -4 | . | -1
CCCCN(CC)c1nc(-c2ccncc2)nc2ccccc12 | -3% | 6% | 24 | -11% | 26
COc1cc(OC)nc(Oc2cccc(Cl)c2C)n1 | . | . | 18 | . | 9
Cc1nn(C)cc1-c1n[nH]c(=S)n1-c1ccc(F)cc1 | ? | 8% | 8 | -25% | 0
O=C1C2C3C=CC(C3)C2C(=O)N1Nc1c(Cl)cc(Cl)cc1Cl (stereo not drawn) | -21% | 15% | 1 | 3% | 6

Screening results from PubChem.
